Assay [1] is described as follows: qHTS assay to identify small molecule agonists of the estrogen receptor alpha (ER-alpha) signaling pathway in the presence of an antagonist - cell viability counter screen (AID 1259386).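 Further: series mostly up to about 92 µM; cells exposed to compounds for 22 h at 37 °C before the viability read; nearly all actives have a fitted effect of over 30% in size.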 The method in brief: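 In this counter screen, compound effects on VM7Luc4E2 viability were tested in the presence of the antagonist ICI-182,780 at 10.0nM final. Compounds were dosed at 15 concentrations, exposure lasted 22hr, and the CellTiter-Fluor signal was read.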
For orientation: qHTS replaces the single test concentration by a dilution series.

Assay [2] deals with Progesterone receptor (Homo sapiens) (UniProt P06401). The assay can be described thus: qHTS assay to identify small molecule antagonists of the progesterone receptor (PR) signaling pathway (AID 1346795; active means well fitted inhibition curve with a large enough effect in the signal ratio in the repeat runs, not every such curve was filed as active; the % refers to the signal ratio). The essentials: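 Stimulus R5020 at 1 nM final; cells HEK293T PR-UAS-bla; medium with 2% charcoal-stripped FBS; compound exposure 16 hr at 37C, 5% CO2; detection by FRET beta-lactamase substrate, 2 hr, room temperature.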

The nature of assay [3]: qHTS assay to identify small molecule antagonists of the progesterone receptor (PR) signaling pathway - cell viability counter screen (AID 1346798). Further: nearly all actives have a fitted effect of over 50% in size. Further: potency means the concentration at half of the fitted maximal effect. The essentials:
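In the same plates used for the beta-lactamase readout, cell viability of compound- and R5020-treated PR-UAS-bla HEK293T cells (16 hr, 37C) was assessed by CellTiter-Glo luminescence.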

The nature of assay [4]: qHTS assay to identify small molecule antagonists of the TGF-beta/Smad signaling pathway - cell viability counter screen (AID 1346824). Further: nearly all actives have a fitted effect of over 50% in size. The essentials:
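SBE-bla HEK 293T cells, incubated overnight, then compound plus 0.25 ng/mL TGF-beta1 (stock added) for 5 hr at 37 C. Viability was read in the same wells by CellTiter-Glo luminescence after 30 min at room temperature.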

Assay [5] can be described thus: qHTS assay to identify small molecule agonists of the TGF-beta/Smad signaling pathway (AID 1346859; active means well fitted activation curve with a large enough effect in the signal ratio in the repeat runs, not every such curve was filed as active; the % refers to the signal ratio; further: series mostly up to about 77 µM). The method in brief:
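Screening used HEK 293T SBE-bla cells at 4,000/well. Test agents: 5 hr, 37 C. Detection: FRET substrate, 2 hr RT, then excitation 405 nm with emissions at 460 and 530 nm.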

The target of assay [6] is Thyrotropin-releasing hormone receptor (Homo sapiens) (UniProt P34981). The assay can be described thus: qHTS assay to identify small molecule antagonists of the thyrotropin-releasing hormone receptor (TRHR) signaling pathway (AID 1346877; active means well fitted inhibition curve with a large enough effect in the repeat runs, not every such curve was filed as active; further: series mostly up to about 51 µM). The method in brief:
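Kinetic fluorescence (3 min, 1 s resolution) following stimulation with TRH at 1 nM final; HEK293 cells bearing human TRHR; 5 min compound preincubation at RT; concentration-response over 15 points, triplicates.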

Assay [7] has the same target. As to the kind of experiment: qHTS assay to identify small molecule agonists of the thyrotropin-releasing hormone receptor (TRHR) signaling pathway (AID 1346891; calls by dose curve; further: series mostly up to about 58 µM). The essentials: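 Readout was intracellular calcium fluorescence in TRHR-Hek293 cells. Cells were incubated 18 h, dye-loaded 2 h at 37 °C, and treated with compound in agonist mode.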
A short description of assay [8]: Human pregnane X receptor (PXR) small molecule agonists, qHTS cell viability counter screen (AID 1346977). Further: nearly all actives have a fitted effect of over 50% in size. The method in brief: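 In each well, the PXR reporter HepG2 line was checked for viability: CellTiter-Fluor reagent added 23hr post-dosing, fluorescence read after 1hr incubation at 37C.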
Assay [9] is described as follows: Caspase-3/7 induction in HepG2 cells by small molecules, qHTS assay (AID 1346978). Further: nearly all actives have a fitted effect of over 15% in size. The method in brief: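 Wild-type HepG2 cells, 2,000/well, settled 5 hr at 37 C and 5% CO2, then compound-treated for 17 hr; caspase-3/7 activity read by luminescent Caspase-Glo 3/7 after 30 min at room temperature.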
Assay [10] in a line: Caspase-3/7 induction in CHO-K1 cells by small molecules, qHTS assay (AID 1346980). Further: nearly all actives have a fitted effect of over 15% in size. The essentials: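 Wild-type CHO-K1 cells exposed to compounds for 17hr at 37 C, 5% CO2. Caspase-3/7 activity then measured by Caspase-Glo 3/7 luminescence after 30min at room temperature.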
Assay [11] can be described thus: Caspase-3/7 induction in HepG2 cells by small molecules, qHTS cell viability counter screen (AID 1346981). Further: series mostly up to about 92 µM; nearly all actives have a fitted effect of over 30% in size. The method in brief:
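In this quantitative HTS counter screen, compounds delivered in DMSO were left on unmodified HepG2 cells for 16 hr at 37 C. Viability was then determined fluorometrically with CellTiter-Fluor, in parallel with caspase-3/7 induction in the same wells.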

Assay [12] addresses Nuclear receptor subfamily 1 group I member 2 (Homo sapiens) (UniProt O75469). The assay can be described thus: Human pregnane X receptor (PXR) small molecule agonists, qHTS assay (AID 1346982). Further: nearly all actives have a fitted effect of over 35% in size. Further: potency means the concentration at half of the fitted maximal effect. The method in brief:
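Reporter HepG2 cells expressing PXR-Luc are cultured in charcoal-stripped FBS (5%), treated with compounds for 24 hr at 37 C, and assayed by ONE-Glo luminescence after 30 min at room temperature.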

Assay [13] deals with Acetylcholinesterase (Homo sapiens) (UniProt P22303). The assay can be described thus: Acetylcholinesterase (AChE) small molecule antagonists: colormetric cell-based qHTS assay (AID 1347395; calls by dose curve; further: nearly all actives have a fitted effect of over 30% in size). The method in brief:
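After overnight attachment at 37 C, SH-SY5Y cells get 30 min compound exposure; detection cocktail (acetylthiocholine, DTNB) then incubates 90 min at 37 C, and absorbance reflects AChE-generated thiocholine.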

Assay [14] is described as follows: qHTS assay to identify small molecule agonists of the progesterone receptor (PR) signaling pathway - cell viability counter screen (AID 1346799; calls by dose curve; further: nearly all actives have a fitted effect of over 45% in size; further: potency means the concentration at half of the fitted maximal effect). The method in brief: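 Multiplexed viability read: CellTiter-Glo luminescence, 30 min RT, following LiveBLAzer FRET measurement on PR-UAS-bla HEK293T cells exposed to compounds 16 hr.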
The nature of assay [15]: qHTS assay to identify small molecule agonists of the TGF-beta/Smad signaling pathway - cell viability counter screen (AID 1346829). Further: top concentration of the series differs between compounds; nearly all actives have a fitted effect of over 45% in size. The essentials: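 In parallel with the Smad reporter read, viability of HEK 293T cells stably carrying SBE-bla is quantified by ATP luminescence following 5 hr compound treatment.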
A short description of assay [16]: Caspase-3/7 induction in CHO-K1 cells by small molecules, qHTS cell viability counter screen (AID 1346979). Further: nearly all actives have a fitted effect of over 35% in size. The essentials:
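Following a 5hr settling period, CHO-K1 cells at 1,500 per well received DMSO-dissolved compounds. Cell viability was quantified 16hr later by CellTiter-Fluor fluorescence, measured after 1hr with reagent at 37C.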

Assay [17] deals with Progesterone receptor (Homo sapiens) (UniProt P06401). As to the kind of experiment: qHTS assay to identify small molecule agonists of the progesterone receptor (PR) signaling pathway (AID 1346784; calls by dose curve; further: nearly all actives have a fitted effect of over 30% in size). The method in brief: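 Reporter assay, GripTite PR-UAS-bla HEK 293T cells: 16 hr exposure to DMSO-dissolved compounds at 37C, 5% CO2, in steroid-depleted (2% charcoal-stripped FBS) medium; beta-lactamase measured by FRET fluorescence.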

Assay [18] has as its target Nuclear receptor subfamily 1 group I member 2 (Rattus norvegicus) (UniProt Q9R1A7). As to the kind of experiment: Rat pregnane X receptor (rPXR) activation by small molecules, qHTS assay (AID 1346983). Further: nearly all actives have a fitted effect of over 20% in size. Particulars: rPXR luciferase reporter cells, One-Glo luminescence, 24 h; stronger effect = higher value. The essentials: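 Cell-based rPXR activation assay: rPXR cells, 2,000 per well, rested 5hr at 37 C, then exposed to compounds in DMSO for 24 hr at 37 C. Luciferase activity read by One-Glo luminescence after 30 min at room temperature.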

Assay [19] has as its target Nuclear receptor subfamily 1 group I member 2 (Homo sapiens) (UniProt O75469). As to the kind of experiment: CYP3A4 induction through human pregnane X receptor (PXR) by small molecules, qHTS assay (AID 1346984). Further: nearly all actives have a fitted effect of over 40% in size. The essentials:
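Induction measured in HepG2-based DPX-2 cells co-expressing human PXR and a CYP3A4 promoter-driven luciferase. After a 24-hour compound exposure, cells received CYP3A4 luciferin substrate at 3uM final for 3 hours, and light output was then recorded.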

Assay [20] has the same target. The assay can be described thus: Human pregnane X receptor (PXR) activation by small molecules, qHTS assay (AID 1346985). Further: nearly all actives have a fitted effect of over 40% in size. The essentials: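 DPX-2 cells (HepG2 co-transfected with a PXR response element and a CYP3A4-promoter luciferase construct) were seeded at 2,000 per well, rested 5 hr at 37C, then exposed to DMSO-dissolved compounds for 24 hr. Activation was read as luciferase luminescence.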

A number with no mark means an inactive call. Records with an inconclusive call do not appear. Active and inactive are the calls of the source. Unless noted, the call rests on the fitted dose curve; in most records, active means well fitted curve in the direction sought with a large enough effect in the repeat runs; inconclusive means weak or mixed curves; inactive means no such curve, though single readings can be large; an effect the other way counts as inactive or inconclusive.
On the % scale 0 is the no-effect control and ±100 the full control effect.

Acetylcholinesterase (Homo sapiens), sequence (P22303 whole entry, looked up): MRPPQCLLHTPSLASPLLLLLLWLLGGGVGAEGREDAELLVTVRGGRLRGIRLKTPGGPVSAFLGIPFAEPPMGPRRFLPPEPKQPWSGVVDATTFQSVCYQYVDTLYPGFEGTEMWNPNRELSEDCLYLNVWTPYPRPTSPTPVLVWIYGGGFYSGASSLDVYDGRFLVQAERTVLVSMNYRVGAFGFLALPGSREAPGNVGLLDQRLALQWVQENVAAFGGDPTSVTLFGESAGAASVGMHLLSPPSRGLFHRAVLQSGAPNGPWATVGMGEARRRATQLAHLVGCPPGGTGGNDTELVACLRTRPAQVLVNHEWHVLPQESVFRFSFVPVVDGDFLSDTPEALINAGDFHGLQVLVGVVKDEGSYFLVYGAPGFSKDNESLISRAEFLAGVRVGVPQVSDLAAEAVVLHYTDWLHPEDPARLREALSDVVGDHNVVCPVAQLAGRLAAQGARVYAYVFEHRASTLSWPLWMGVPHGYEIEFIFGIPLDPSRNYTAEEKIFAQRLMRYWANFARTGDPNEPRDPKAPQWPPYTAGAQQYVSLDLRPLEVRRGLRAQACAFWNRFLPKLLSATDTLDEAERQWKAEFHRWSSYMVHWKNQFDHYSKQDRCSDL
Thyrotropin-releasing hormone receptor (Homo sapiens), sequence (P34981 whole entry, looked up): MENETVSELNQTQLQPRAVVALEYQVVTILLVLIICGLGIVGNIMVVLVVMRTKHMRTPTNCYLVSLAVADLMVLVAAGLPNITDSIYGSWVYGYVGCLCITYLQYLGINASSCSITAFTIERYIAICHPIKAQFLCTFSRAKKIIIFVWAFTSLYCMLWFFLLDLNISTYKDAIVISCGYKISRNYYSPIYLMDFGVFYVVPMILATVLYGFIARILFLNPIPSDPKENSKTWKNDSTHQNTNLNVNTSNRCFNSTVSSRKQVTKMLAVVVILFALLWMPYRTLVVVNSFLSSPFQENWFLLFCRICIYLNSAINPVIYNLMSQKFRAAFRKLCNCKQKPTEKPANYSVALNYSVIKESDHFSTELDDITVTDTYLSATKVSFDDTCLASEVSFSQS
Progesterone receptor (Homo sapiens), sequence (P06401 whole entry, looked up): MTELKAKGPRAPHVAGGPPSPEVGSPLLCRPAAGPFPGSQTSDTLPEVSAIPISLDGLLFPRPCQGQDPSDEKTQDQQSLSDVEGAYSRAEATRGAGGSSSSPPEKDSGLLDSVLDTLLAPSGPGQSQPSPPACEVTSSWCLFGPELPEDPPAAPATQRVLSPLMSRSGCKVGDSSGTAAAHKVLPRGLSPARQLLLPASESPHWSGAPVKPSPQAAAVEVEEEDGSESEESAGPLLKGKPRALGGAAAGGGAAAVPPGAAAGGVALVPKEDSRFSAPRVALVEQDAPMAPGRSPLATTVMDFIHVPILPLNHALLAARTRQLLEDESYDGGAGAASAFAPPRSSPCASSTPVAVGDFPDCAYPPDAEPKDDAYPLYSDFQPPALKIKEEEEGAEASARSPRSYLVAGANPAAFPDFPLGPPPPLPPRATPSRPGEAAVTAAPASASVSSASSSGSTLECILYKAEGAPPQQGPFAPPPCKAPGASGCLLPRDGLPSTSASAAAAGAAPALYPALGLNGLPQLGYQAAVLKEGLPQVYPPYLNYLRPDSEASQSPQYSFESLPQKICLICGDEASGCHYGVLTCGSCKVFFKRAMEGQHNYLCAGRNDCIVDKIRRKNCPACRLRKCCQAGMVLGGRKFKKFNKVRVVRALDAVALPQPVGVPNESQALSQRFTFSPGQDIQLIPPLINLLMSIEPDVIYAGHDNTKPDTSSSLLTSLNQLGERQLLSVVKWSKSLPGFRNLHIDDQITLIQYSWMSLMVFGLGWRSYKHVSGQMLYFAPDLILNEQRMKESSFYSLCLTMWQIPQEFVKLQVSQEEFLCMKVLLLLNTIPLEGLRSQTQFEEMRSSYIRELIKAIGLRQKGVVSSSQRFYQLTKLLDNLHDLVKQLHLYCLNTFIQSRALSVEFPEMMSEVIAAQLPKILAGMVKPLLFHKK
Nuclear receptor subfamily 1 group I member 2 (Homo sapiens), sequence (O75469 whole entry, looked up): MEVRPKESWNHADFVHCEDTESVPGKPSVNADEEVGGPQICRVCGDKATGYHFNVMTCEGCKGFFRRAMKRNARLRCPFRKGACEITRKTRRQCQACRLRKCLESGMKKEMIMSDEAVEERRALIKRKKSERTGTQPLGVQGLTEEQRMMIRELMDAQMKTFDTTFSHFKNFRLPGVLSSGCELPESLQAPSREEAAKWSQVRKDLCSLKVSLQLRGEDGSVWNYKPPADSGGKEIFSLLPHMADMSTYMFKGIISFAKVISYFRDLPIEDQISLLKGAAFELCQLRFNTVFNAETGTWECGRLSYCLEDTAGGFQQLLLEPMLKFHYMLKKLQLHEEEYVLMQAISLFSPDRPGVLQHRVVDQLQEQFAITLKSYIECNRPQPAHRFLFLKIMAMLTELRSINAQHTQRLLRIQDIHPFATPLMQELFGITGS
Nuclear receptor subfamily 1 group I member 2 (Rattus norvegicus), sequence (Q9R1A7 whole entry, looked up): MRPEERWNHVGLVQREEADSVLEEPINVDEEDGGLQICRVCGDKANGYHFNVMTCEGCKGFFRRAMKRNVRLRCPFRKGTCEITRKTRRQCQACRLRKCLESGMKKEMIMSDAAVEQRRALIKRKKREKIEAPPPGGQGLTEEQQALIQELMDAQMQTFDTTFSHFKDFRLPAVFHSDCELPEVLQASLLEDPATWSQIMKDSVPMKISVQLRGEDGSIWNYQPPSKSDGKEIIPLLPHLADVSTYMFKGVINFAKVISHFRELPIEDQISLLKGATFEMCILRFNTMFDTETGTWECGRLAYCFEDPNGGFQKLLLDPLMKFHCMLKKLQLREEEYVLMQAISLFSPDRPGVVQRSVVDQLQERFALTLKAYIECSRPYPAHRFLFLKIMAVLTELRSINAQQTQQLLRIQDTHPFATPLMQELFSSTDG

On to `COC(=O)c1ccccc1CS(=O)(=O)NC(=O)Nc1nc(OC)cc(OC)n1`, for which the Potency result in assay [1], in assay [2], in assay [3], in [6], in assay [8] and in assay [11] was “inactive” throughout. In assay [13], the Potency result is “inactive”. In addition, the outcome in [4], in assay [5], in assay [7], in assay [9] and in [10] was inactive. The Potency in assay [12] was 34.4 µM (active).

As for `CC(C)(C)C(=O)Cl`, the Potency result in [1], in [3], in assay [14], in assay [15], in assay [6] and in assay [8] was “inactive” throughout. The Potency entry in [16], in [11], in [12] and in assay [13] was “inactive” throughout. Further, the result in assay [4], in assay [5], in assay [7], in assay [9] and in assay [10] was inactive.

With `O=C(NC(O)C(Cl)(Cl)Cl)NC(O)C(Cl)(Cl)Cl` (centres undefined), the Potency result in assay [17], in [2], in assay [3], in [14], in assay [15] and in [6] was “inactive” each time. For the same compound, the Potency result in assay [8], in assay [16], in [11], in assay [12], in assay [19] and in [20] was “inactive” in each case. For the same compound, the Potency entry in [13] is “inactive”. Besides, the compound was classed as inactive in assay [4], in assay [5], in [7], in [9] and in assay [10]. The max activation in assay [18] is -0.374%.

With `C[C@H](N)C(=O)c1ccccc1`, the Potency entry in [17], in [2], in assay [3], in [14], in [15] and in [6] was “inactive” in each case. The Potency result in assay [8], in [11], in assay [12] and in assay [13] was “inactive” throughout. Also, the compound was called inactive in assay [4], in assay [5], in [7], in assay [9] and in [10].

For the compound `N[C@@H]1C[C@H]1c1ccccc1`, the Potency result in [17], in assay [2], in assay [3], in assay [14], in assay [15] and in assay [6] was “inactive” throughout. For the same compound, the Potency entry in [16], in [11], in [19] and in [20] was “inactive” each time. Moreover, the compound was classed as inactive in assay [4], in assay [5], in assay [7], in [9] and in [13]. In assay [18], the max activation is -1.36%.

Turning to `Cl/C=C/CCl`, the Potency entry in assay [1], in assay [17], in assay [3], in assay [15], in assay [8] and in assay [11] was “inactive” throughout. In addition, the Potency entry in [12] and in assay [13] was “inactive” in each case. The call in [4], in assay [5], in assay [9] and in assay [10] was inactive.

With `CN(C)CCc1c[nH]c2cccc(OP(=O)(O)O)c12`, the Potency result in assay [17], in assay [2], in [3], in assay [14], in [15] and in [6] was “inactive” throughout. The Potency entry in [8], in assay [16], in assay [11], in assay [12] and in assay [13] was “inactive” each time. Also, the compound was called inactive in [4], in assay [5], in assay [7] and in assay [9].

As for `COC(=O)c1ccc(CBr)cc1`, the Potency entry in [17], in assay [2], in assay [3], in [14], in assay [15] and in assay [6] was “inactive” throughout. Also, the Potency entry in [8], in assay [11] and in [13] was “inactive” in each case. Besides, the call in [4], in [5], in [7] and in assay [10] was inactive. In [12], the Potency is 55.1 µM (active).

For the compound `O=C(O)C(F)(F)C(F)(F)C(F)(F)C(F)(F)C(F)(F)C(F)(F)F`, the Potency entry in [1], in assay [2], in assay [15], in assay [6], in assay [8] and in assay [16] was “inactive” in each case. For the same compound, the Potency result in assay [11] and in assay [12] was “inactive” each time. Further, the results for the Potency in [3] and in assay [14] were 48.6 µM (active) and 27.3 µM (active), respectively. The result in assay [4], in [5], in assay [7], in assay [9] and in assay [10] was inactive.

The values are drawn from PubChem BioAssay (Tox21).
